# From PubChem BioAssay
# Activity calls are given as the source filed them.
# Tests used:
# [1] = optical density shifts of acrAB sulA E. coli – strain DRC41, OD650, 48 h, E. coli filamentation inducer project, primary screen (AID 1152); conditions: higher = more signal, called active from +8 up or from −8 down;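 also: E. coli MC1000 strain DRC41 lacking acrAB efflux pump and sulA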
# [2] = probe aLefty1 binding on compound microarray – biochemical, small-molecule microarray, 635/667 nm fluorescence, primary screen (AID 1153); conditions: higher = more signal;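 also: score merges spot fluorescence with signal-to-noise ratio from the scanned slide images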
# [3] = plasmodial surface anion channel blockers, osmotic lysis – cell-based, P. falciparum Indochina, OD700, 1 h, primary screen (AID 1154); conditions: P. falciparum Indochina infected RBC osmotic lysis, higher = more signal, called active from +8 up or from −8 down
# [4] = plasmodial surface anion channel blockers, osmotic lysis – cell-based, P. falciparum Indochina, OD700, 2 h, primary screen (AID 1155);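 also: lysis reports solute entry through the parasite surface anion channel PSAC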; conditions: P. falciparum Indochina infected erythrocytes, higher = more signal, called active from +8 up or from −8 down
# [5] = changes in parasitized red cell lysis, either direction – P. falciparum Indochina, OD700, 3 h, PSAC antagonist project, primary screen (AID 1156); conditions: P. falciparum-infected erythrocytes, osmotic lysis, higher = more signal, called active from +8 up or from −8 down
# [6] = plasmodial surface anion channel blockers, osmotic lysis – cell-based, P. falciparum Indochina, OD700, 18 h, primary screen (AID 1157); conditions: P. falciparum Indochina infected erythrocytes, osmotic lysis OD700, 18 h; higher = more signal, called active from +8 up or from −8 down
# [7] = S6 kinase pathway phospho-S6 level changes – cell-based, A549, cytoblot, luminescence, serum-stimulated, primary screen (AID 1158); conditions: 5 h, higher = more signal;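 also: serum-stimulated A549 lung adenocarcinoma cells; signal is phosphorylated S6 detected by cytoblot immunostaining with HRP secondary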
# [8] = molecular target: NADPH oxidase 2 (Homo sapiens) (UniProt P04839); test: compounds shifting NOX2 Amplex Red fluorescence – cell-based, HEK293-NOX2, PMA-stimulated, NOX inhibitor project, primary screen (AID 1159); conditions: 45 min, higher = more signal, called active from +8 up or from −8 down; also: test concentration not given here
# [9] = molecular target: NADPH oxidase 4 (Homo sapiens) (UniProt Q9NPH5); test: compounds shifting NOX4 Amplex Red fluorescence – cell-based, HEK293-NOX4, tetracycline-induced, NOX inhibitor project, primary screen (AID 1160); conditions: HEK293-NOX4, Amplex Red H2O2 fluorescence, 45 min; higher = more signal, called active from +8 up or from −8 down
# [10] = molecular target: NADPH oxidase 5 (Homo sapiens) (UniProt Q96PH1); test: compounds shifting NOX5 Amplex Red fluorescence – cell-based, HEK293-NOX5, NOX inhibitor project, primary screen (AID 1161); conditions: HEK293-NOX5, ionomycin, 45 min, higher = more signal
# [11] = compound effects on lung adenocarcinoma cell viability – A549, calcein-AM fluorescence, 48 h, basal, profiling panel (AID 1162); conditions: higher = more signal; also: test concentration not given here
# [12] = compound effects on differentiated 3T3-L1 adipocyte viability – cell-based, 3T3-L1 adipocytes, calcein-AM fluorescence, 48 h, basal, profiling panel (AID 1163); conditions: 3T3-L1 adipocytes viability, higher = more signal; also: test concentration not given here
# [13] = compound effects on hepatocellular carcinoma cell viability – HepG2, calcein-AM fluorescence, 48 h, basal, profiling panel (AID 1164); conditions: higher = more signal; also: test concentration not given here
# [14] = compound effects on multiple myeloma cell viability – MM1S, calcein-AM fluorescence, 48 h, basal, profiling panel (AID 1165); conditions: higher = more signal; also: test concentration not given here
# [15] = calcein-AM signal in unstimulated myeloma cells – cell-based, calcein-AM fluorescence, 48 h, PK04 Diversity Set, profiling panel (AID 1166); conditions: RPMI8226 myeloma viability, higher = more signal;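 also: cells grown under basal conditions without added stimulus; test concentration not given here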
# [16] = JC-1 mitochondrial signal, unstimulated HepG2 cells – cell-based, JC-1 fluorescence, 24 h, 100 nL compound, profiling panel (AID 1167); conditions: HepG2 mitochondrial potential, higher = more signal; also: test concentration not given here
# [17] = JC-1 mitochondrial signal, unstimulated adipocytes – cell-based, JC-1 fluorescence, 3T3-L1 adipocytes, 24 h, 100 nL compound, profiling panel (AID 1168); conditions: JC-1 mitochondrial fluorescence, higher = more signal, called active from +8 up or from −8 down; also: test concentration not given here
# [18] = JC-1 mitochondrial signal, unstimulated myeloma cells – cell-based, JC-1 fluorescence, RPMI8226, 24 h, 100 nL compound, profiling panel (AID 1169); conditions: JC-1 mitochondrial potential fluorescence, higher = more signal; also: test concentration not given here
# [19] = JC-1 mitochondrial signal, unstimulated MM1S myeloma – cell-based, JC-1 fluorescence, 24 h, 100 nL compound, profiling panel (AID 1170); conditions: MM1S mitochondrial potential, higher = more signal; also: test concentration not given here
# [20] = resazurin metabolic signal in A549 cells – cell-based, resazurin fluorescence, 24 h, PK04 Diversity Set, profiling panel (AID 1171); conditions: A549 viability, higher = more signal, called active from +8 up or from −8 down; also: test concentration not given here
# Chain of NADPH oxidase 4 (Homo sapiens) (Q9NPH5 whole entry, looked up): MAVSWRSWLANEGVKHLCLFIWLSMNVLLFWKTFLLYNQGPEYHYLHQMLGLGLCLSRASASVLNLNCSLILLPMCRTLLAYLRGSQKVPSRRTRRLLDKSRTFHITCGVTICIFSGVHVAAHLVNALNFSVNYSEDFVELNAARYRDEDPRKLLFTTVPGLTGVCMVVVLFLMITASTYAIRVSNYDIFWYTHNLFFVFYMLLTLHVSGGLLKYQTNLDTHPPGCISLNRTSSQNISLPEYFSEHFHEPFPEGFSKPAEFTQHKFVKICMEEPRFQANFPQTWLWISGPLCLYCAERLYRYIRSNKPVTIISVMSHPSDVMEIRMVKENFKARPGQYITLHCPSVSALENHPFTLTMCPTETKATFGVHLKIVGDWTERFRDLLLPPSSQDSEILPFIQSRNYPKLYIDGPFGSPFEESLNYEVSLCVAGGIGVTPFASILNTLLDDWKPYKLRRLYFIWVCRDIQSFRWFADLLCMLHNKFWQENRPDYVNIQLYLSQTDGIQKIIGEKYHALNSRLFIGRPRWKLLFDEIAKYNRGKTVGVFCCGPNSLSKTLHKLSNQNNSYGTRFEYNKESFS
# Chain of NADPH oxidase 2 (Homo sapiens) (P04839 whole entry, looked up): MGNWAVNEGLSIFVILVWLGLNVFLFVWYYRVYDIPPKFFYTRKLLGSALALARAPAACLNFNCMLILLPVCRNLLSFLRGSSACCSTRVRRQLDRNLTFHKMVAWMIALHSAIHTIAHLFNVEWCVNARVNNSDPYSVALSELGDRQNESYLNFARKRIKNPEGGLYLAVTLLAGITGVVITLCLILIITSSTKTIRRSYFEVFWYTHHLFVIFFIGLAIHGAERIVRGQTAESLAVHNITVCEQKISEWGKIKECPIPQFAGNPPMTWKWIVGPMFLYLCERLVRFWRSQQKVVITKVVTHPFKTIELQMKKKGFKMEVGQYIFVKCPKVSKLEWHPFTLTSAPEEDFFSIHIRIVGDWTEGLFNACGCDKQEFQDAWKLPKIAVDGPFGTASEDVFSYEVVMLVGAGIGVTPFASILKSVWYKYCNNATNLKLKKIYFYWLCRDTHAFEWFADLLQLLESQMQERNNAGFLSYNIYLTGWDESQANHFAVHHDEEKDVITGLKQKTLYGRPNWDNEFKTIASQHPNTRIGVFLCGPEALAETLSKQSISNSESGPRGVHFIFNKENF
# Chain of NADPH oxidase 5 (Homo sapiens) (Q96PH1 whole entry, looked up): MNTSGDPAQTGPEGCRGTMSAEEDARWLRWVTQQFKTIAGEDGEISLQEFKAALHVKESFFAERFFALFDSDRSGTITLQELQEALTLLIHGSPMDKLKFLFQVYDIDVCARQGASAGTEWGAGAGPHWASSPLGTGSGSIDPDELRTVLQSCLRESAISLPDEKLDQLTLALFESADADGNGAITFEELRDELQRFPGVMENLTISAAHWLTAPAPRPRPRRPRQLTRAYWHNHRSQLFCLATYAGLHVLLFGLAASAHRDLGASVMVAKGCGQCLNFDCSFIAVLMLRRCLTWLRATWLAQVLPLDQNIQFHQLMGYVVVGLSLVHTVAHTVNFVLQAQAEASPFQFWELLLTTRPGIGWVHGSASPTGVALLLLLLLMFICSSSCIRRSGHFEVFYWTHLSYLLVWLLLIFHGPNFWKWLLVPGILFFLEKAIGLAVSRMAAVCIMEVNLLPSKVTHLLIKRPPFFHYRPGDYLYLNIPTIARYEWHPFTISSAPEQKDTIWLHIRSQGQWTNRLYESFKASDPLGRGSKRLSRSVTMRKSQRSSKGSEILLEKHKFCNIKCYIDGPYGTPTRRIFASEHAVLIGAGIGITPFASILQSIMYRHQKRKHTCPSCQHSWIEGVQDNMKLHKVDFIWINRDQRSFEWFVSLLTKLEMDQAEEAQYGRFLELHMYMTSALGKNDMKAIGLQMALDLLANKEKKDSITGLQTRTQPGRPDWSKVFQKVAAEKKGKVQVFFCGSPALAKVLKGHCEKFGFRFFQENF
Structure (SMILES),z-score [1],composite z-score [2],z-score [3],z-score [4],z-score [5],z-score [6],z-score [7],z-score [8],z-score [9],z-score [10],z-score [11],z-score [12],z-score [13],z-score [14],z-score [15],z-score [16],z-score [17],z-score [18],z-score [19],z-score [20]
O=c1cccc(-c2ccccc2Cl)o1,-0.685 (inactive),-0.456,0.298 (inactive),0.585 (inactive),-0.187 (inactive),0.414 (inactive),-0.767,0.182 (inactive),-0.914 (inactive),0.863,0.586,0.528,0.614,-1.04,0.0055,-0.98,-0.428 (inactive),-0.103,0.304,-0.0719 (inactive)
COCC(=C=CC[C@H](O)c1ccccc1OCCO)CCO,0.0257 (inactive),-0.206,2.69 (inactive),-0.0718 (inactive),-0.107 (inactive),0.0371 (inactive),-0.509,0.281 (inactive),0.263 (inactive),-0.397,0.474,-0.233,0.304,-0.48,-0.0001,-0.853,-0.624 (inactive),-0.345,-0.654,-0.323 (inactive)
C=CCOC(=O)[C@H]1[C@@H]2C(=O)O[C@@H](c3ccccc3)[C@@H](c3ccccc3)N2[C@@H](c2ccc(OCCOC(=O)[C@@H]3C[C@@H]4C(=O)N5CCC[C@H]5C(=O)N4[C@@H]3c3cccc(OCCO)c3)cc2)[C@]12C(=O)Nc1ccc(I)cc12,-0.811 (inactive),1.53,4.52 (inactive),2.5 (inactive),1.25 (inactive),1.5 (inactive),-0.679,1.86 (inactive),0.833 (inactive),1.49,-1.06,0.997,-0.649,-0.349,0.206,-0.689,1.19 (inactive),-0.643,-0.959,-0.476 (inactive)
CN1C(=O)C2C=CC(C(O)c3c(F)cccc3Cl)N(NC(=O)OC(C)(C)C)C2C1=O (stereo not given),-0.963 (inactive),0.343,-0.332 (inactive),0.119 (inactive),-0.46 (inactive),0.58 (inactive),-1.11,-1.06 (inactive),-0.495 (inactive),-1.03,-0.646,-0.204,-0.482,-0.208,-1.64,-1.25,-0.555 (inactive),-0.715,0.925,0.143 (inactive)
O=C1OCCC=C[C@H]2OC34C=CCN(CCN5CCOCC5)C(=O)[C@H]3N(CCCCCO)C(=O)[C@@H]4C12 (stereo not given in full),0.725 (inactive),-0.103,2.61 (inactive),0.535 (inactive),2.32 (inactive),0.305 (inactive),-0.0483,0.855 (inactive),0.393 (inactive),1.85,0.478,0.0858,1.02,-0.0119,0.218,0.575,0.172 (inactive),-0.152,-0.355,0.203 (inactive)
C=C(C)[C@@H]1CC=C(C(O)C2C=CC3C(=O)NC(=O)C3N2Nc2ccc(Cl)cc2Cl)CC1 (stereo not given in full),-2.9 (inactive),0.266,5.74 (inactive),1.4 (inactive),-0.372 (inactive),1.61 (inactive),-1.02,-2.38 (inactive),-6.41 (inactive),-3.51,-3.8,0.641,-3.88,-3.71,-3.89,-3.7,-0.432 (inactive),-0.934,-0.944,-2.76 (inactive)
COc1cc2c(cc1O)C(c1cccs1)N(Cc1ccc([N+](=O)[O-])o1)CC2 (stereo not given),1.9 (inactive),0.0161,25.1 (active),7.24 (inactive),-0.39 (inactive),-0.628 (inactive),1.23,-4.4 (inactive),-2.58 (inactive),-2.92,0.383,0.0975,0.859,0.647,0.174,-0.771,0.627 (inactive),-0.185,1.09,-1.63 (inactive)
C=C(C(=O)CC[C@H](OC(C)=O)c1ccccc1OCCO)C(C)C,0.0974 (inactive),-0.147,2.27 (inactive),2.54 (inactive),-4.78 (inactive),-0.431 (inactive),0.66,-5.71 (inactive),-2.22 (inactive),-3.36,-2.33,-0.375,-3.04,-0.899,-1.94,-0.892,1.99 (inactive),-0.621,-1.19,-2.7 (inactive)
CC(C)(C)OC(=O)CC[C@]1(C(N)=O)N=C(c2ccc(OCCCO)cc2)O[C@H]1c1ccccc1,-0.179 (inactive),0.762,6.16 (inactive),-0.927 (inactive),-0.524 (inactive),-0.367 (inactive),0.0312,0.266 (inactive),-1.12 (inactive),0.814,-0.73,0.13,-0.61,-0.415,0.37,-1.26,-0.709 (inactive),0.816,0.335,-0.164 (inactive)
